From PubChem BioAssay (NCI) come the findings set out here.

About 79,000 compounds went through this panel and 15% of them were active in at least one assay; those are over-represented in the sample as a whole. Unmarked numbers belong to inactive results. Calls of active or inactive are those of the source. Cut-off read from the data, not from the text of the source: active = growth inhibition above about 70%; inactive = the rest.

A short description of test [1]: NCI Yeast Anticancer Drug Screen. Data for the rad50 strain (AID 155).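 Note: 0% = growth of vehicle-only cultures of the same strain.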 Conditions: S. cerevisiae rad50 strain growth inhibition, active compounds read high. The method, boiled down:
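Inhibition values express reduced yeast growth in compound-treated cultures relative to vehicle-treated controls.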

A short description of test [2]: NCI Yeast Anticancer Drug Screen. Data for the mec2-1 strain (AID 157). The settings on record: S. cerevisiae mec2-1 strain, active compounds read high. The method in brief:
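Test agents were screened against the mec2-1 yeast strain, with defined DNA repair or cell cycle alteration. Growth was scored as inhibition against vehicle-only controls.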

The nature of test [3]: NCI Yeast Anticancer Drug Screen. Data for the sgs1 mgt1 strain (AID 161).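 Note: 0% = growth of cultures given vehicle only.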 Conditions: S. cerevisiae sgs1 mgt1 strain, active compounds read high. The method, boiled down:
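Test agents were incubated with a DNA-repair-mutant yeast strain. Growth was then read and compared against vehicle-treated controls.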

The nature of test [4]: NCI Yeast Anticancer Drug Screen. Data for the cln2 rad14 strain (AID 165).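 Note: 0% = growth equal to vehicle treated cultures.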 Conditions: S. cerevisiae cln2 rad14 strain, active compounds read high. The method, boiled down:
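Growth of compound-exposed yeast (cln2 rad14 genotype) measured and expressed as inhibition relative to vehicle.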

Test [5] in a line: NCI Yeast Anticancer Drug Screen. Data for the bub3 strain (AID 167). The settings on record: S. cerevisiae bub3 mutant strain, active compounds read high. The method in brief:
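Steps: expose the mutant yeast strain to compound; grow alongside vehicle-treated cultures; measure growth; express inhibition against the vehicle cultures.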

Test [6] in a line: NCI Yeast Anticancer Drug Screen. Data for the mlh1 rad18 strain (AID 175). The settings on record: S. cerevisiae mlh1 rad18 strain growth inhibition, active compounds read high. The method, boiled down: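 In this whole-cell yeast screen, a strain with altered DNA damage repair is challenged with compound, and its growth is measured against matched vehicle-treated controls.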
[7] abbreviates: at 5.0 µM (retest, dose inferred, filed as 0.5).
[8] abbreviates: at 50.0 µM (retest, dose inferred, filed as 5.0).

In the case of `C/C(=N\NC(=S)Nc1ccc(S(N)(=O)=O)cc1)c1ccccn1`, the growth inhibition was 33% in test [1] (setting [7]); 64% in test [1] (setting [8]); 63.5% in test [1] (at 50.0 µM); 25% in test [2] (setting [7]); 65% in test [2] (setting [8]); 42.8% in test [2] (at 50.0 µM). Besides, the growth inhibition was 34% in test [3] (setting [7]); 84% (active) in test [3] (setting [8]); 28.9% in test [3] (at 50.0 µM); 20% in test [4] (setting [7]); 67% in test [4] (setting [8]); 24.5% in test [4] (at 50.0 µM). Moreover, the growth inhibition in test [5] (setting [7]) was 41%; in test [5] (setting [8]) it was 84% (active); in test [5] (at 50.0 µM), 37.6%; in test [6] (setting [7]), 39%; in test [6] (setting [8]) it was 70% (active); in test [6] (at 50.0 µM) it was 64%.

As for `NCCNCCNCc1c2ccccc2c(CNCCNCCN)c2ccccc12`, the growth inhibition was 13% in test [1] (setting [7]); 13% in test [1] (setting [8]); 36.2% in test [1] (at 50.0 µM); -3% in test [2] (setting [7]); -3% in test [2] (setting [8]); 90.9% (active) in test [2] (at 50.0 µM). Besides, the growth inhibition in test [3] (setting [7]) is 0%; in test [3] (setting [8]), 0%; in test [3] (at 50.0 µM), 90.9% (active); in test [4] (setting [7]), 5%; in test [4] (setting [8]), 5%; in test [4] (at 50.0 µM), 89.7% (active). Moreover, the growth inhibition in test [5] (setting [7]) is 7%; in test [5] (setting [8]), 7%; in test [5] (at 50.0 µM), 43.8%; in test [6] (setting [7]), 17%; in test [6] (setting [8]), 17%; in test [6] (at 50.0 µM), 90.8% (active).

For `C=CCNc1nc2c(s1)C(=O)c1ccccc1C2=O`, the growth inhibition was 95% (active) in test [1] (setting [7]); 98% (active) in test [1] (setting [8]); 90.8% (active) in test [1] (at 50.0 µM); 99% (active) in test [2] (setting [7]); 99% (active) in test [2] (setting [8]); 93.3% (active) in test [2] (at 50.0 µM). Besides, the growth inhibition is 100% (active) in test [3] (setting [7]); 99% (active) in test [3] (setting [8]); 93.9% (active) in test [3] (at 50.0 µM); 76% (active) in test [4] (setting [7]); 99% (active) in test [4] (setting [8]); 91.8% (active) in test [4] (at 50.0 µM). Also, the growth inhibition in test [5] (setting [7]) was 99% (active); in test [5] (setting [8]), 99% (active); in test [5] (at 50.0 µM) it was 91.9% (active); in test [6] (setting [7]) it was 98% (active); in test [6] (setting [8]), 98% (active); in test [6] (at 50.0 µM), 88% (active).

Take `CC(C)Cc1ccc(C(C)/C=C2\CCC(CN3CCCCC3)C2=O)cc1` (stereo not given): the growth inhibition in test [1] (setting [7]) is 93% (active); in test [1] (setting [8]), 98% (active); in test [1] (at 50.0 µM), 92.3% (active); in test [2] (setting [7]) it was 90% (active); in test [2] (setting [8]), 99% (active); in test [2] (at 50.0 µM) it was 94.2% (active). The growth inhibition in test [3] (setting [7]) is 84% (active); in test [3] (setting [8]), 98% (active); in test [3] (at 50.0 µM), 94.2% (active); in test [4] (setting [7]) it was 80% (active); in test [4] (setting [8]) it was 99% (active); in test [4] (at 50.0 µM), 92.7% (active). Besides, the growth inhibition in test [5] (setting [7]) was 98% (active); in test [5] (setting [8]), 98% (active); in test [5] (at 50.0 µM), 93.2% (active); in test [6] (setting [7]) it was 94% (active); in test [6] (setting [8]) it was 98% (active); in test [6] (at 50.0 µM), 89.6% (active).

For the molecule `CCOC(=O)C1CCN(Cc2ccccc2)CC1=O` (stereo not given), the growth inhibition was 61% in test [1] (setting [7]); 89% (active) in test [1] (setting [8]); 90% (active) in test [1] (at 50.0 µM); 61% in test [2] (setting [7]); 92% (active) in test [2] (setting [8]); 91.3% (active) in test [2] (at 50.0 µM). The growth inhibition was 68% in test [3] (setting [7]); 99% (active) in test [3] (setting [8]); 92.4% (active) in test [3] (at 50.0 µM); 49% in test [4] (setting [7]); 100% (active) in test [4] (setting [8]); 90.2% (active) in test [4] (at 50.0 µM). In addition, the growth inhibition in test [5] (setting [7]) is 81% (active); in test [5] (setting [8]), 98% (active); in test [5] (at 50.0 µM), 90.7% (active); in test [6] (setting [7]), 49%; in test [6] (setting [8]) it was 87% (active); in test [6] (at 50.0 µM), 90.8% (active).

Consider `Nc1c(-c2ccc(C3=NCCN3)cc2)[nH]c2cc(C3=NCCN3)ccc12`, for which the growth inhibition is 2% in test [1] (setting [7]); 89% (active) in test [1] (setting [8]); 32.3% in test [1] (at 50.0 µM); 1% in test [2] (setting [7]); 89% (active) in test [2] (setting [8]); -29% in test [2] (at 50.0 µM). Also, the growth inhibition was 14% in test [3] (setting [7]); 92% (active) in test [3] (setting [8]); 69.9% in test [3] (at 50.0 µM); 13% in test [4] (setting [7]); 83% (active) in test [4] (setting [8]); 49.5% in test [4] (at 50.0 µM). The growth inhibition in test [5] (setting [7]) was 22%; in test [5] (setting [8]), 94% (active); in test [5] (at 50.0 µM), 74.1% (active); in test [6] (setting [7]), 3%; in test [6] (setting [8]), 90% (active); in test [6] (at 50.0 µM) it was -46.2%.

For `Cc1ccc(C(=O)OCCN2CCOCC2)c([N+](=O)[O-])c1OCc1ccccc1`, the growth inhibition is 14% in test [1] (setting [7]); 61% in test [1] (setting [8]); 73.2% (active) in test [1] (at 50.0 µM); 18% in test [2] (setting [7]); 46% in test [2] (setting [8]); 63.4% in test [2] (at 50.0 µM). Further, the growth inhibition was 13% in test [3] (setting [7]); 81% (active) in test [3] (setting [8]); 84.7% (active) in test [3] (at 50.0 µM); 11% in test [4] (setting [7]); 28% in test [4] (setting [8]); 6.7% in test [4] (at 50.0 µM). In addition, the growth inhibition in test [5] (setting [7]) is 11%; in test [5] (setting [8]), 65%; in test [5] (at 50.0 µM), 68.5%; in test [6] (setting [7]), 10%; in test [6] (setting [8]) it was 58%; in test [6] (at 50.0 µM) it was 78.3% (active).

As for `Fc1ccc(NC2=NCCN=C(Nc3ccc(F)cc3)SS2)cc1`, the growth inhibition is 0% in test [1] (setting [7]); 70% (active) in test [1] (setting [8]); 85% (active) in test [1] (at 50.0 µM); 6% in test [2] (setting [7]); 66% in test [2] (setting [8]); 86.5% (active) in test [2] (at 50.0 µM). Further, the growth inhibition was 4% in test [3] (setting [7]); 69% in test [3] (setting [8]); 86% (active) in test [3] (at 50.0 µM); -9% in test [4] (setting [7]); 77% (active) in test [4] (setting [8]); 69.8% in test [4] (at 50.0 µM). Also, the growth inhibition was 6% in test [5] (setting [7]); 76% (active) in test [5] (setting [8]); 88% (active) in test [5] (at 50.0 µM); 29% in test [6] (setting [7]); 85% (active) in test [6] (setting [8]); 80.8% (active) in test [6] (at 50.0 µM).

In the case of `CCNc1ncnc2c1ncn2Cc1ccco1`, the growth inhibition in test [1] (setting [7]) is -4%; in test [1] (setting [8]) it was 0%; in test [1] (at 50.0 µM) it was -1.1%; in test [2] (setting [7]), -3%; in test [2] (setting [8]) it was 0%; in test [2] (at 50.0 µM) it was 1.4%. For the same molecule, the growth inhibition in test [3] (setting [7]) is -7%; in test [3] (setting [8]) it was -3%; in test [3] (at 50.0 µM), 4.8%; in test [4] (setting [7]) it was 1%; in test [4] (setting [8]), -6%; in test [4] (at 50.0 µM), 71.3% (active). Also, the growth inhibition in test [5] (setting [7]) was -2%; in test [5] (setting [8]) it was 1%; in test [5] (at 50.0 µM), -4.05%; in test [6] (setting [7]) it was 1%; in test [6] (setting [8]) it was 1%; in test [6] (at 50.0 µM), -2%.

On to `CC12CCC(=O)C=C1C=CC1C2CCC2(C)C1CCC21CCC(=O)O1` (stereo not given), for which the growth inhibition in test [1] (setting [7]) was 11%; in test [1] (setting [8]), 99% (active); in test [1] (at 50.0 µM), 74.6% (active); in test [2] (setting [7]), 5%; in test [2] (setting [8]), 99% (active); in test [2] (at 50.0 µM) it was 80.2% (active). Also, the growth inhibition in test [3] (setting [7]) is 7%; in test [3] (setting [8]), 99% (active); in test [3] (at 50.0 µM), 84% (active); in test [4] (setting [7]) it was 2%; in test [4] (setting [8]), 99% (active); in test [4] (at 50.0 µM), 24.1%. Besides, the growth inhibition in test [5] (setting [7]) was -1%; in test [5] (setting [8]) it was 99% (active); in test [5] (at 50.0 µM) it was 66.7%; in test [6] (setting [7]) it was 7%; in test [6] (setting [8]), 99% (active); in test [6] (at 50.0 µM) it was 72.8% (active).
